Compound activity from PubChem BioAssay.
FAS-TE inh: FAS thioesterase (human) inhibition. P49327. recombinant FAS-TE, OMFH fluorogenic substrate, fluorescence endpoint. inhibition, % at 15 µM. actives 0.67% (n = 360,000);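 active = compounds whose normalised, plate-corrected inhibition of enzyme fluorescence in the single-dose primary screen is 50% or more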;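 note: 0% = DMSO with enzyme and 100% = substrate without enzyme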
aDG glyco up: increases alpha dystroglycan glycosylation; Pro5-aDG cells, alpha-DG glycosylation AlphaScreen (IIH6); 0% Pro5, 100% B10-LARGE cell signal; activation, % at 10 µM; actives 0.22% (n = 360,000);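 active = activation of at least 8% versus controls, or a plate z-score of at least 8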;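 note: Pro5 are CHO cells carrying HIG-tagged alpha-DG that lacks glycosylation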
ADAM10 inh: ADAM10 inhibition, QFRET primary screen; inhibition, % at 7 µM; recombinant ADAM10, EDANS/DABCYL FRET peptide cleavage, 3 h; AID 720582; O14672; actives 0.62% (n = 370,000);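 active = inhibition above a per-campaign cutoff equal to the mean of compounds falling between control-based bounds plus 3 SD, cut at about 20% in these data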;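 note: 0% = DMSO wells while the 100% control is not disclosed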
Target sequence (O14672 214-748 limits assumed): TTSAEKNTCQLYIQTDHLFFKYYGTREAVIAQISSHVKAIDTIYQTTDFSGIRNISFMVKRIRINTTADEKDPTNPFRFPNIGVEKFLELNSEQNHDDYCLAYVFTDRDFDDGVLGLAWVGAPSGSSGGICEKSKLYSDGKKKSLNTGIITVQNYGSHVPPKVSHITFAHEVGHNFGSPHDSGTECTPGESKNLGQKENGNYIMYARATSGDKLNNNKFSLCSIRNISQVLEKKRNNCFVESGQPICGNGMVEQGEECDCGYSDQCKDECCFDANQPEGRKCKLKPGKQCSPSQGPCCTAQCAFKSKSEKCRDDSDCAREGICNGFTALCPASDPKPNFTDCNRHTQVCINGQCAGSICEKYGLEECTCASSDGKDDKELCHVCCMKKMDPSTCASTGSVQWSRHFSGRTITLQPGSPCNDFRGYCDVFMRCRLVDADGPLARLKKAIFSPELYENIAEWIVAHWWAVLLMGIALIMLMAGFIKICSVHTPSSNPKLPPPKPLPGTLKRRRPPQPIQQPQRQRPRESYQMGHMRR
NR3A LBD binder: modulates the human NR3A ligand-binding domain; Tm shift relative to glycine control, % at 25 µM; actives 2.5% (n = 340,000); AID 1259313; NR3A LBD differential scanning fluorimetry, Tm shift; 0% = protein alone, 100% = glycine-bound protein;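 active = melting temperature shift of at least 10% of the positive control shift, at one fixed dose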
ADAM17 inh: ADAM17 inhibition, QFRET primary screen. P78536. recombinant ADAM17, EDANS/DABCYL FRET peptide cleavage. inhibition, % at 6.95 µM. actives 0.83% (n = 370,000). AID 720648;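 active = inhibition above the mean of compounds lying between control limits plus 3 SD, set per campaign, cut at about 8.5% in these data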;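 note: 0% = DMSO-only wells as the low control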
ADAM10 confirm: confirmation of inhibitors of human ADAM10; ADAM10 QFRET peptide cleavage, EDANS fluorescence; inhibition, % at 6.95 µM; shares compounds with ADAM10 inh; actives 1% (n = 2,100);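 active = inhibition above about 20% chosen separately for each screening run, limit read from the data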;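 note: 0% = DMSO wells and 100% = marimastat wells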
ADAM17 counter: inhibits human ADAM17 in ADAM10 exosite counter-screen | ADAM17 QFRET peptide cleavage, EDANS fluorescence | shares compounds with ADAM10 inh | AID 743214 | inhibition, % at 6.95 µM | actives 0.5% (n = 2,100);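 active = mean triplicate inhibition above the solvent-only control wells' mean plus 3 SD, cut at about 12% in these data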;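 note: 0% = DMSO wells and 100% = marimastat wells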
ADAM10 ctr: ADAM10 inhibition, counter-screen for ADAM17 exosite hits. shares compounds with ADAM17 inh. actives 47% (n = 2,900). inhibition, % at 6.95 µM. recombinant ADAM10, EDANS/DABCYL FRET peptide cleavage, 3 h;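 active = mean inhibition over the triplicate runs exceeds the activity threshold set in the earlier primary screen, cut at about 20% in these data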;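 note: 0% = DMSO wells and 100% = marimastat wells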
ADAM17 confirm: human ADAM17 inhibition, confirmation; shares compounds with ADAM17 inh; recombinant ADAM17, EDANS/DABCYL QFRET peptide cleavage; inhibition, % at 6.95 µM; actives 65% (n = 2,900); AID 743257;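 active = mean inhibition across replicates above the hit cutoff set in the primary screen, cut at about 8.5% in these data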;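 note: 0% = DMSO wells and 100% = marimastat wells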
Numbers without * were called inactive; . = no result given. The list is not random: actives were taken first. Their share in the collection is about 4%.

SMILES	FAS-TE inh	aDG glyco up	ADAM10 inh	NR3A LBD binder	ADAM17 inh	ADAM10 confirm	ADAM17 counter	ADAM10 ctr	ADAM17 confirm
Nc1nnc(SCCN2C(=O)c3ccccc3C2=O)s1	-4	0	-1	1	0	.	.	.	.
NS(=O)(=O)c1ccc(NCc2cc(Cl)ccc2OCc2ccccc2F)cc1	24	1	31*	7	14*	11	4	47*	21*
CC(C)(C)NC(=O)C1Cc2ccccc2CN1S(=O)(=O)c1ccc(F)cc1 (stereo not given)	2	0	2	-2	1	.	.	.	.
Cc1cc(C)cc(CC(Cc2nc3ccccc3[nH]2)c2nc3ccccc3[nH]2)c1 (stereo not given)	6	0	9	-7	2	.	.	.	.
CCCNC(=O)C1CCN(S(=O)(=O)c2cccc3nonc23)CC1	-2	0	2	-1	-2	.	.	.	.
O=C(NCc1ccncc1)c1cccc(S(=O)(=O)N2CCc3ccccc32)c1	-1	3	-3	0	0	.	.	.	.
CCOC(=O)c1c(C)[nH]c(C)c1C(=O)COC(=O)c1cccc(C)c1O	18	0	20*	-10	9.3*	6	1	7	8
COc1cc(/C=C2\SC(=S)N(Nc3ncc(C(F)(F)F)cc3Cl)C2=O)ccc1O	21	0	34*	14*	12*	4	1	35*	19*
COc1cc(/C=C/c2nc3ccccc3c(=O)[nH]2)ccc1O	-6	0	-128	.	-43	.	.	.	.
COc1ccc(-c2[nH]ncc2-c2ccc(Cl)cc2)c(O)c1	-72	0	15	1	4	.	.	.	.
COc1ccc(NC(=O)c2cc(-c3cc(F)ccc3OC(C)C)n[nH]2)c(OC)c1	21	0	21*	.	15*	7	5	11	6
COc1ccc(-c2c(-c3ccc(OCC(=O)NN)cc3O)n[nH]c2C)cc1OC	-57	0	12	-1	1	.	.	.	.
Clc1ccc(-c2[nH]ncc2N=Nc2ccccc2)cc1	-60	0	22*	-10	10*	9	3	15	10*
O=C1CC(c2ccccc2Oc2cccc(Cl)c2)C(n2cncn2)C(=O)C1C1NCCc2ccccc21 (stereo not given)	0	0	23*	1	0	-1	-1	.	.
CCCc1c(C(=O)N/N=C/c2ccccc2OCc2ccc(F)cc2)nnn1-c1nonc1N	-5	0	1	6	0	.	.	.	.
CN(CC(=O)Nc1ccc(Cl)c(C(F)(F)F)c1)C(=O)Cc1c[nH]c2ccccc12	22	0	25*	12*	-4	1	0	.	.
CCNC(=O)C1(C)CCCN(CC(=O)c2ccccc2OC)C1 (stereo not given)	-1	0	-6	.	-6	.	.	.	.
COc1ccc(NC(=S)NC(NC(=O)c2ccc(Cl)cc2Cl)C(Cl)(Cl)Cl)c([N+](=O)[O-])c1 (stereo not given)	24	0	22*	11*	8.8*	10	2	31*	17*
C=CCC[C@@H](Cc1ccc(F)cc1)C(=O)OC[C@@H](NC(=O)[C@H](CC=C)CC(=O)N(CCO)Cc1ccccc1)c1ccccc1	21	0	27*	-2	11*	11	4	36*	20*
S=c1[nH]nc(CNc2ccc(Cl)cc2)n1Cc1ccccc1	-2	0	10	1	7	.	.	.	.
CCCCCN1CC(O)=C(c2nc3ccccc3[nH]2)C1=N	-1	0	11	0	10*	.	.	12	8
COC(=O)[C@]12C[C@H](CC(=O)NCc3cccc4ccccc34)C(=O)N(Cc3ccco3)C1=C[C@H](C1CCCC1)O[C@@H]2C	.	.	22*	.	14*	9	4	34*	17*
Cn1cccc1-c1cc(C(=O)N/N=C/c2ccccc2Cl)[nH]n1	5	0	-2	-15	-5	.	.	.	.
N#CCC(=O)N1CC2(CC(c3cccc(NC(=O)COc4ccc(Cl)cc4)c3)=NO2)C[C@@H]1C(N)=O (stereo not given in full)	-4	0	-6	1	-2	.	.	.	.
C=CCC[C@@H](Cc1ccc(F)cc1)C(=O)OC[C@H](Cc1c[nH]c2ccccc12)NC(=O)[C@@H](CC=C)CC(=O)N[C@@H](CO)Cc1ccccc1	14	1	16	8	8	.	.	.	.
SMILES	FAS-TE inh	aDG glyco up	ADAM10 inh	NR3A LBD binder	ADAM17 inh	ADAM10 confirm	ADAM17 counter	ADAM10 ctr	ADAM17 confirm
CCOc1ccc(-c2nn[nH]n2)cc1OCC	-3	0	-6	-1	-5	.	.	.	.
CCCCSc1nnc(-c2ccc(NC(=O)CCc3ccccc3)cc2)n1C	-10	0	-16	0	-2	.	.	.	.
CC(=O)Nc1ccc(N(CC(O)Cn2c3ccccc3c3ccccc32)S(=O)(=O)c2ccc(C)cc2)cc1 (stereo not given)	31	0	29*	22*	10*	10	4	41*	23*
CCN1CCCC1CN(Cc1cc2cc(C)ccc2[nH]c1=O)C(=O)Nc1ccccc1OC (stereo not given)	-10	0	-17	1	-11	.	.	.	.
CC(C)Oc1ccc(C(=O)NC2(C(F)(F)F)NC(=O)N(CCCc3ccccc3)C2=O)cc1 (stereo not given)	26	1	25*	14*	10*	5	1	31*	18*
O=C(C(=Cc1ccc(F)cc1)c1ccccc1)c1ccc(O)cc1	18	0	24*	0	9.6*	4	1	27*	11*
CNCCC(Oc1ccccc1OC)c1ccccc1 (stereo not given)	0	0	-9	-3	-7	.	.	.	.
CC(C)[C@H](NS(=O)(=O)c1ccccc1)C(=O)OCC(=O)Nc1ccccc1Sc1ccccc1	28	0	20*	-7	9.6*	5	2	18	9.1*
COc1ccc(C2(c3ccc(OC)cc3)NC(=O)N(CC(=O)Nc3cc(C)ccc3OC)C2=O)cc1	22	0	22*	-6	9.3*	7	3	33*	16*
Cc1ccc(NNC(=O)C(O)(c2cccc(C(F)(F)F)c2)c2cccc(C(F)(F)F)c2)cc1	33	0	26*	26*	7	1	0	.	.
CCCCCCCCN1C(=O)[C@H](CC(=O)NCc2ccc(OC)c(OC)c2)C[C@@]2(C(=O)OC)CC(C)(C)CC=C12	.	1	24*	.	8.7*	7	3	32*	15*
COC(=O)N1C(=O)[C@@](c2ccccc2)(C2CCCC2)N1C(=O)OC	44	0	.	0	.	.	.	.	.
COc1cc(O)c(C(CCN2CCN(c3ccccc3)CC2)c2ccc3c(c2)OCO3)c(OC)c1 (stereo not given)	25	0	24*	-25	12*	9	3	9	6
CCOC(=O)NC(=O)/C(N=Nc1cc(C)cc(C)c1)=C(\C)O	-1	0	-1	1	0	.	.	.	.
